The source made the active and inactive calls.

The test system of assay [1] is Plasmodium falciparum Sir2 (PF13_0152, Sir2A). Kind of assay: Plasmodium falciparum Sir2A binding compounds – biochemical, small-molecule microarray, 635 nm fluorescence, primary screen (AID 1098).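 Further: score merges spot fluorescence intensity with its signal-to-noise ratio.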 The following applies: fluorescence 635 nm, higher = more signal.
Assay [2] can be described thus: probe aDKK1 binding to arrayed compounds – biochemical, biotinylated probe, 635/667 nm fluorescence, primary screen (AID 1099).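 Further: score merges 667nm spot fluorescence with signal to noise across triplicate slides; reference of the scale not given here.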 As to conditions: small-molecule microarray, higher = more signal.
Assay [3] can be described thus: probe aCHRDL2 binding to arrayed compounds – biochemical, biotinylated probe, 635/667 nm fluorescence, primary screen (AID 1100). The following applies: small-molecule microarray, higher = more signal.
A short description of assay [4]: change in splice reporter luminescence, either direction, cell-based, HEK293, spliceosome inhibition project, primary screen (AID 1101).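 Further: HEK293 cells carrying a splicing-competent luciferase reporter gene; test concentration not given here.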 The following applies: HEK293 splicing luciferase reporter, 24 h, higher = more signal, called active from +8 up or from −8 down. (In general: A reporter such as luciferase makes a cellular process visible.)
Assay [5] concerns the target Fibroblast growth factor 10 (Homo sapiens) (UniProt O15520). Kind of assay: compounds binding fibroblast growth factor 10 – biochemical, small-molecule microarray, 635 nm fluorescence, primary screen (AID 1102). As to conditions: FGF10 binding, fluorescence 635 nm, higher = more signal.
Assay [6] has as its system glycogen synthase kinase-3 (GSK3A per assay name; protocol says GSK3B). Nature of the assay: compounds binding glycogen synthase kinase-3 – biochemical, small-molecule microarray, 635 nm fluorescence, GSK3A, primary screen (AID 1103). Further: the record names both GSK3A and GSK3B. The following applies: fluorescence 635 nm, higher = more signal.
For assay [7], the target named is Epidermal growth factor receptor (Homo sapiens) (UniProt P00533). Kind of assay: compounds binding epidermal growth factor receptor – biochemical, small-molecule microarray, 635 nm fluorescence, primary screen (AID 1104).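 Further: score merges 667 nm emission intensity with spot signal to noise over triplicate slides.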 The following applies: EGFR binding, higher = more signal.
Sequence of Epidermal growth factor receptor (Homo sapiens) (P00533 whole entry, looked up): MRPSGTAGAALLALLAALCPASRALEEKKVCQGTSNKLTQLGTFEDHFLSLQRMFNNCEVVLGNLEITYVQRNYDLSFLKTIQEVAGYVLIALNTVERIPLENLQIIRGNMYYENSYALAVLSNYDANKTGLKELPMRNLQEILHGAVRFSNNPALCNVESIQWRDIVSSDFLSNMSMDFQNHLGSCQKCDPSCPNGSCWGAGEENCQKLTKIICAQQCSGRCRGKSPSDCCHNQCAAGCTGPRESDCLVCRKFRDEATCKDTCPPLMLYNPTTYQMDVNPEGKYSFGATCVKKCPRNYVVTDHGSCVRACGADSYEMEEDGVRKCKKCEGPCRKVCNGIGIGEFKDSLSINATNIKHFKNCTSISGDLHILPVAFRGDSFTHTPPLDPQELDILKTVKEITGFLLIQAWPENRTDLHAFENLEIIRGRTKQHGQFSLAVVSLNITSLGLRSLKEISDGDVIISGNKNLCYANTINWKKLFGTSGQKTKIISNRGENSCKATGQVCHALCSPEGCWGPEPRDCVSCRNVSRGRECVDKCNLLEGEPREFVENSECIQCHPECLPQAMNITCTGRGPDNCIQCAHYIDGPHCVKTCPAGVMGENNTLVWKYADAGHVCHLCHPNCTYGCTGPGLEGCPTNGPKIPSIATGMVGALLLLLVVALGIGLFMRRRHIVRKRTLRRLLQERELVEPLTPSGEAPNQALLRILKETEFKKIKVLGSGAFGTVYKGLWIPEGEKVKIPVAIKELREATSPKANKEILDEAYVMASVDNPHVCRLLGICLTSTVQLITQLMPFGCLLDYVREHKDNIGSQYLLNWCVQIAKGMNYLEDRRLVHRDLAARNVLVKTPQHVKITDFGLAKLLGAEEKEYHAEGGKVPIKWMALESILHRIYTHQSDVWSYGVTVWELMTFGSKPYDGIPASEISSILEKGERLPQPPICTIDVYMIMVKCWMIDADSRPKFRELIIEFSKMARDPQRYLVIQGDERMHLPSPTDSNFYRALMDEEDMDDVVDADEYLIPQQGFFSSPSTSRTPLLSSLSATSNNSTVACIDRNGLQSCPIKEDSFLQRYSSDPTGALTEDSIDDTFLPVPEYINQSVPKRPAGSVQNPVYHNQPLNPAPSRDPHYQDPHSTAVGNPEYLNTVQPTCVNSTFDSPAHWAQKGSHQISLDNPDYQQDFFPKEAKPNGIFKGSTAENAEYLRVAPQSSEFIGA
The target of assay [8] is Follistatin-related protein 3 (Homo sapiens) (UniProt O95633). Nature of the assay: compounds binding follistatin-related protein 3 – biochemical, small-molecule microarray, 635 nm fluorescence, primary screen (AID 1105).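 Further: score merges emission near 667 nm and signal to noise per printed spot across three slides.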 The following applies: FSTL3 binding, higher = more signal.
Sequence of Follistatin-related protein 3 (Homo sapiens) (O95633 whole entry, looked up): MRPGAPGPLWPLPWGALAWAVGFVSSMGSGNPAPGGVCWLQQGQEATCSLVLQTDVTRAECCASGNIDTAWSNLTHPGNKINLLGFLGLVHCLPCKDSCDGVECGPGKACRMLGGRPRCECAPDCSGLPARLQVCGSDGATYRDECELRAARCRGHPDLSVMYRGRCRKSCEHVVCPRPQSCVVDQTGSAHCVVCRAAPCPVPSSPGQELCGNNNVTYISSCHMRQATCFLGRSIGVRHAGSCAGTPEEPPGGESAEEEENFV
For assay [9], the target named is Dickkopf-related protein 1 (Homo sapiens) (UniProt O94907). Kind of assay: small molecules binding DKK1 protein – biochemical, small-molecule microarray, 635 nm fluorescence scan, primary screen (AID 1106).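 Further: score merges emission near 667 nm with signal to noise over three replicate slides.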 The following applies: higher = more signal.
Sequence of Dickkopf-related protein 1 (Homo sapiens) (O94907 whole entry, looked up): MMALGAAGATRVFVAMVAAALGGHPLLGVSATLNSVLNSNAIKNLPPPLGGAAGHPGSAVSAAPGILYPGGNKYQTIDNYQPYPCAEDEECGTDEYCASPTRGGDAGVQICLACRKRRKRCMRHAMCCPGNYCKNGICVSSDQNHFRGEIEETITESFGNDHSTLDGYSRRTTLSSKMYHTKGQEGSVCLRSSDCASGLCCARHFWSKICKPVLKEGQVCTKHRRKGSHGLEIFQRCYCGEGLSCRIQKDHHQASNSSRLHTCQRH
Assay [10] has as its system Inhibin beta A chain (activin A). Kind of assay: small molecules binding activin A – biochemical, small-molecule microarray, 635 nm fluorescence scan, primary screen (AID 1107).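 Further: mouse activin A protein probed at 4.33 µg/mL on printed slides; score merges bound-protein fluorescence near 667 nm with spot signal-to-noise.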 As to conditions: INHBA, higher = more signal.

Sequence of Fibroblast growth factor 10 (Homo sapiens) (O15520 whole entry, looked up): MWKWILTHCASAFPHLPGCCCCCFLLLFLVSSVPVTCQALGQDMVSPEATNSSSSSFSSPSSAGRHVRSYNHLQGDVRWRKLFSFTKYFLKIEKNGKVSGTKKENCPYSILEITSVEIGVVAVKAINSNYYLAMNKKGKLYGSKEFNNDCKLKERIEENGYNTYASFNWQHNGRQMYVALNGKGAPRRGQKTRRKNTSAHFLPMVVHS

As to `[N-]=[N+]=NCc1ccccc1[C@H]1OC(c2ccc(OCCCO)cc2)=N[C@@]1(Cc1ccccc1)C(=O)N1CCOCC1`, the composite z-score in assay [1] was found to be 1.25; in assay [2] it was 0.721; in assay [3] it was 0.884; in assay [5], 1.37; in assay [6], 1.33; in assay [7], 0.0968. Also, the composite z-score in assay [8] was 0.808; in assay [9], -0.0244; in assay [10], -0.303. For the same compound, the z-score in [4] is -0.991 (inactive).
In the case of `C#CCN=C(N)N`, the composite z-score in assay [1] is 0.271; in [2], 0.0623; in assay [3] it was -0.534; in [5], 0.528; in [6], 0.605; in assay [7] it was 0.527. In addition, the composite z-score in [8] came to 0.918; in [9] it was 0.861; in assay [10], 0.548. Further, the z-score in assay [4] was 0.422 (inactive).
Regarding `COc1ccc([Si](C)(C)[C@@H]2[C@@H](CCO)O[C@]3(C(=O)N(Cc4ccccc4)c4ccc(N5C(=O)c6ccccc6Oc6ccccc65)cc43)[C@H]2C)cc1`, the composite z-score in assay [1] is 0.0104; in assay [2], -0.171; in assay [3], 0.462; in [5], -0.673; in assay [6], -1.02; in assay [7], -1.04. In addition, the composite z-score in assay [8] is -0.398; in assay [9], -0.328; in [10], -0.0458. Also, the z-score in [4] was -1.28 (inactive).
Turning to `COCCOC(=O)N1C(=O)[C@@]2(c3ccccc31)[C@H](C(N)=O)[C@H]1C(=O)O[C@H](c3ccccc3)[C@H](c3ccccc3)N1[C@@H]2c1ccc(OCCO)cc1`, the composite z-score in [1] is 0.537; in assay [2], -0.122; in assay [3], 0.093; in [5], 1.08; in assay [6], 1.3; in [7], 0.0401. Further, the composite z-score stood at 1.1 in assay [8], 0.253 in assay [9] and 0.319 in [10]. Also, in assay [4], the z-score is 0.172 (inactive).
Regarding `O=C1C2C=CC(C(O)c3cccc(O)c3)N(Nc3ccccc3F)C2C(=O)N1c1ccccc1` (stereo not given), the composite z-score is 1.86 in assay [1]; -0.143 in assay [2]; 0.247 in assay [3]; -0.177 in assay [5]; -0.127 in assay [6]; -0.175 in assay [7]. The values for the composite z-score in assay [8], in assay [9] and in assay [10] were 0.338, -0.128 and 0.452, respectively. Further, in [4], the z-score is -3.1 (inactive).
In the case of `[N-]=[N+]=NCc1ccccc1C[C@]1(C(=O)N2CCCCC2)N=C(c2ccc(OCCCO)cc2)O[C@H]1c1ccccc1`, the composite z-score was 0.92 in [1]; 0.484 in assay [2]; 0.769 in assay [3]; 0.567 in assay [5]; 0.568 in [6]; -0.761 in [7]. For the same compound, the composite z-score in [8] is -0.278; in assay [9] it was -0.64; in [10], 0.55. For the same compound, in [4], the z-score is -0.44 (inactive).
On to `CC(=O)NCCCC[C@@H]1NC(=O)[C@H]2C[C@@H](C(=O)NCCCCCC[N+](C)(C)C)[C@@H](c3ccc(O)cc3)N2C1=O`, for which the composite z-score is 1.71 in [1]; -0.186 in assay [2]; -0.414 in assay [3]; 0.348 in assay [5]; 0.612 in [6]; 0.173 in assay [7]. Further, the composite z-score came out at 0.946 in assay [8], 1.23 in assay [9] and 0.965 in [10]. Further, in [4], the z-score was -0.652 (inactive).
Take `CC=CC(O)C1C=CC2C(=O)N(C)C(=O)C2N1NC(=O)OC(C)(C)C` (stereo not given): the composite z-score is 0.589 in [1]; 0.112 in assay [2]; -0.388 in [3]; 0.216 in assay [5]; 0.423 in assay [6]; 0.271 in assay [7]. Besides, the composite z-score in assay [8] was determined as 0.864; in assay [9] it was 0.739; in assay [10], 1.04. Further, the z-score in [4] is 1.54 (inactive).
For the compound `C=CCOC(=O)[C@H]1[C@@H]2C(=O)O[C@@H](c3ccccc3)[C@@H](c3ccccc3)N2[C@@H](c2ccc(OCCOC(=O)[C@@H]3C[C@@H]4C(=O)N[C@@H](Cc5ccccc5)C(=O)N4[C@@H]3c3ccc(O)cc3)cc2)[C@]12C(=O)Nc1ccccc12`, the composite z-score was 1.34 in assay [1]; -0.271 in assay [2]; -0.25 in assay [3]; 1.18 in [5]; 1.29 in [6]; 0.328 in [7]. Besides, the composite z-score in assay [8] is 0.953; in assay [9], 0.973; in assay [10], -0.0812. Also, the z-score in assay [4] was 0.878 (inactive).
Take `COC(=O)[C@@]1(Cc2ccc(OC)cc2)[C@@H]2[C@@H](CC(=O)[C@H]2CC(=O)C(=O)N2CCCC2)CN1C(=O)c1ccccc1`: the composite z-score in assay [1] was 1.66; in assay [2], 2.76; in assay [3] it was 1.21; in assay [5], 1.44; in assay [6], 1.07; in [7], 0.725. Moreover, the composite z-score in assay [8] turned out to be 0.868; in assay [9], 0.823; in [10] it was 0.846. In addition, in assay [4], the z-score was -2.69 (inactive).
Regarding `CCCCC=C[C@@H](NC(=O)c1ccc(C(F)(F)F)cc1)c1ccccc1`, the composite z-score in assay [1] is -0.101; in assay [2] it was 0.256; in assay [3], 0.905; in [5], -1.13; in assay [6], -1.03; in assay [7] it was -1.28. Besides, the figures for the composite z-score in assay [8], in assay [9] and in [10] were -1.01, -1.37 and 1.37, respectively. For the same compound, the z-score in assay [4] is -4.33 (inactive).
In the case of `C=CCOC(=O)[C@@H]1[C@H]2C(=O)O[C@H](c3ccccc3)[C@H](c3ccccc3)N2[C@H](c2ccc(OCCOC(=O)[C@H]3C[C@H]4C(=O)NCC(=O)N4[C@H]3c3ccc(O)cc3)cc2)[C@@]12C(=O)Nc1ccc(I)cc12`, the composite z-score stood at 1.57 in assay [1]; 0.159 in assay [2]; 0.21 in assay [3]; 0.613 in [5]; 1.35 in [6]; 0.728 in [7]. Besides, the results for the composite z-score in assay [8], in [9] and in assay [10] were 1.02, 0.674 and -0.0057, respectively. Also, the z-score in assay [4] is 1.14 (inactive).
With `CCC[C@@H]1[C@@H](Sc2ccccc2)[C@@H](C(=O)O)[C@H](c2ccc(C)cc2)N1S(=O)(=O)c1ccc(C)cc1`, the composite z-score in assay [1] is 1.05; in [2], 0.505; in assay [3], 0.284; in assay [5] it was 1.25; in [6] it was 1.36; in assay [7], 0.163. For the same compound, the composite z-score in assay [8] came out at 1.34; in [9] it was 0.188; in assay [10], 0.267. Moreover, the z-score in assay [4] was -0.114 (inactive).
For the compound `O=C1N(Cc2ccccc2)c2ccccc2[C@H]2OC(c3ccc(OCCCO)cc3)=N[C@@]12Cc1ccccc1`, the composite z-score in assay [1] stood at 1.53; in assay [2], 0.655; in [3] it was 0.794; in assay [5] it was 1.16; in assay [6], 1.29; in [7], 0.279. For the same compound, the composite z-score amounted to 0.582 in assay [8], 0.194 in assay [9] and 0.925 in [10]. The z-score in assay [4] is -0.385 (inactive).
On to `C=C(COC)C(=O)CC[C@@H](OC(=O)c1cccnc1)c1cccc(OCCO)c1`, for which the composite z-score is 0.709 in assay [1]; 0.119 in [2]; 0.618 in [3]; 1.27 in assay [5]; -0.284 in [6]; -0.0749 in assay [7]. The composite z-score in assay [8] was 0.652; in [9], 0.284; in [10], 1.37. In addition, the z-score in assay [4] was 3.33 (inactive).
On to `C=CC[C@]1(C(=O)N(C)C)COC(c2ccc(OCCCO)cc2)=N1`, for which the composite z-score in assay [1] is 1.6; in assay [2], 0.98; in assay [3], 1.26; in [5] it was 0.772; in assay [6], 0.248; in assay [7], -0.737. Besides, the figures for the composite z-score in assay [8], in assay [9] and in assay [10] were -0.438, -0.0393 and 0.465, respectively. In assay [4], the z-score was -0.858 (inactive).
On to `O=C(NCCO)C1=C[C@H](Oc2ccccc2I)[C@@H](O)[C@H](NCc2ccc(F)cc2)C1`, for which the composite z-score is -1.55 in [1]; -0.472 in assay [2]; -0.552 in assay [3]; 1.61 in assay [5]; -0.814 in assay [6]; -0.201 in assay [7]. Besides, the values for the composite z-score in assay [8], in assay [9] and in assay [10] were -1.52, 1.19 and -2.01, respectively. Besides, the z-score in [4] is -0.635 (inactive).

The record behind these values is PubChem BioAssay.
